# Pf Dd2 growth: P. falciparum Dd2 growth inhibition; SYBR Green, 72 h; hits give low values; activity change, % at 10 µM; hit rate 2.3% among 94,000; in the data active = activity change below about -80%
# T cruzi growth-1: T. cruzi proliferation inhibition. T. cruzi beta-gal in NIH3T3, GalScreen luminescence, 90 h. inhibition, % at 8.34 µM. hit rate 5.9% among 77,000;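 active = mean inhibition above about 93%, with at least 55% of replicates each passing it, limit read from the data, passing the limit was not always enough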
# C diff HTS: C. difficile growth inhibition | Clostridium difficile clinical isolate growth, OD600, 24 h; hits give low values | growth activity, negative = inhibition, % at 16 µg/mL (by protocol) | hit rate 0.25% among 86,000 | AID 1259249;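 active = mean growth activity at or below -80% and every replicate also at or below -80%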;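 also: 0% = DMSO wells and -100% = levofloxacin 16 µg/mL wells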
# T cruzi growth-2: inhibitors of T. cruzi proliferation; shares compounds with T cruzi growth-1; T. cruzi beta-gal in NIH3T3, GalScreen luminescence, 90 h; AID 651739; inhibition, % at 8.35 µM; hit rate 72% among 5,600;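 active = mean replicate inhibition above about 95% and at least 55% of replicates individually reaching it, limit read from the data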
# T cruzi growth-3: blocks T. cruzi growth in NIH3T3 host cells | T. cruzi beta-gal in NIH3T3, GalScreen luminescence, 90 h | hit rate 21% among 5,600 | inhibition, % at 2.09 µM | shares compounds with T cruzi growth-1;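 active = mean inhibition above about 95%, with at least 55% of replicates also reaching it, limit read from the data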;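 also: plate controls were neutral control median for no effect and positive control median for full effect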
# 3T3 cytotox: cytotoxicity in mouse NIH/3T3 fibroblasts; shares compounds with T cruzi growth-1; NIH/3T3 viability, CellTiter-Glo ATP luminescence, 90 h; AID 651742; cytotoxicity (signal decrease), % at 8.35 µM; hit rate 14% among 5,600;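 active = mean signal decrease across replicates above about 35% based on untreated-well scatter, with enough replicates individually passing, limit read from the data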;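 also: 0% = median of neutral control wells and 100% = median of positive control wells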
# NIH3T3 tox 2: NIH/3T3 (mouse) viability loss; shares compounds with T cruzi growth-1; NIH/3T3 viability, CellTiter-Glo ATP luminescence, 90 h; AID 651744; hit rate 56% among 5,600; inhibition, % at 24.9 µM;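 active = mean loss of cell viability signal at or above a set limit, and enough replicates individually reaching it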;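 also: 0% = median of neutral control wells and 100% = median of positive control wells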
# * marks the source's active call; other numbers are inactive results; ? = inconclusive; / = not tested or not shown. Only some compounds are listed: those with a hit (about 6.7% of all), similar ones and a draw of the others.
SMILES,Pf Dd2 growth,T cruzi growth-1,C diff HTS,T cruzi growth-2,T cruzi growth-3,3T3 cytotox,NIH3T3 tox 2
C[C@H]1CN([C@@H](C)CO)S(=O)(=O)c2ccc(C3=CCCC3)cc2O[C@H]1CN(C)C(=O)C1CCC1,-38,52,-6,/,/,/,/
O=C(C1CCC1)N1CC(=O)N2[C@H](CO)[C@H](c3ccc(C#CCc4ccccc4)cc3)[C@H]2C1,-13,/,-15,/,/,/,/
O=C(C[C@H]1C=C[C@H](NC(=O)c2ccc(F)cc2)[C@@H](CO)O1)NCc1ccncn1,8,18,5,/,/,/,/
Cc1ccccc1-c1ccc([C@H]2[C@@H](CO)N3CCCCN(Cc4cccnc4)C[C@H]23)cc1,-65,109*,3,106*,91,46*,106*
CN1c2ccc(-c3cccc(C#N)c3)cc2[C@@H]2[C@@H](CCN2C(=O)Cc2ccccn2)[C@@H]1CO,-50,106*,-20,102*,51,-11,36*
O=C(C[C@H]1C=C[C@H](NC(=O)Nc2ccc3c(c2)OCO3)[C@H](CO)O1)NCc1ccccc1,1,-57,4,/,/,/,/
COc1ccc2c3c(n(C)c2c1)[C@H](CO)N(Cc1ccccc1OC)CC31CN(CC2CC2)C1,-49,/,11,/,/,/,/
C[C@@H]1CCCCO[C@@H](CN(C)C(=O)C2CCCCC2)[C@@H](C)CN([C@@H](C)CO)C(=O)c2cc(NC(=O)Cc3ccccc3)ccc2O1,-73,50,14,/,/,/,/
C[C@H]1CCCCO[C@@H](CN(C)C(=O)NC2CCCCC2)[C@@H](C)CN([C@@H](C)CO)C(=O)c2cc(NS(=O)(=O)c3ccccc3)ccc2O1,-76,102*,5,80,36,10,11
C[C@@H]1CN([C@@H](C)CO)C(=O)c2cc(C#CC3(O)CCCC3)cnc2O[C@H]1CN(C)C(=O)Cc1ccncc1,-35,21,-4,/,/,/,/
CCC(=O)N1[C@@H]2Cn3c(ccc(-c4ccccc4)c3=O)[C@H]1[C@@H](C(=O)N(C)C)[C@@H]2CO,0,24,-2,/,/,/,/
CN1c2ccc(Br)cc2[C@H]2[C@H](CCN2C(=O)Nc2cc(F)ccc2F)[C@H]1CO,-5,?,56,105*,40,11,44*
C[C@@H]1CCCCO[C@@H](CN(C)S(=O)(=O)c2ccc(Cl)cc2)[C@@H](C)CN([C@@H](C)CO)C(=O)c2cc(NC(=O)C3CCCCC3)ccc2O1,-81*,108*,1,108*,90,6,?
O=C(Cc1ccncc1)N1CC[C@@H]2[C@H]1c1cc(-c3ccccc3F)ccc1N[C@@H]2CO,-60,118*,-2,99*,27,-7,11
C[C@H]1CCCCO[C@H](CN(C)C(=O)Cc2ccccc2)[C@@H](C)CN([C@@H](C)CO)C(=O)c2cc(NC(=O)Nc3ccc(F)cc3)ccc2O1,-51,101*,-4,106*,-42,-16,20
C[C@@H]1CN([C@H](C)CO)C(=O)c2cccc(NC(=O)c3nc4ccccc4s3)c2O[C@@H]1CN(C)Cc1ccc(-c2ccccc2)cc1,-48,111*,-1,107*,71,4,-9
C[C@@H]1CN([C@@H](C)CO)C(=O)Cc2cc(NS(=O)(=O)c3ccc(Cl)cc3)ccc2O[C@@H]1CN(C)Cc1ccccc1,-30,72,2,/,/,/,/
C[C@@H]1CCCCO[C@H](CN(C)C(=O)C2CCCCC2)[C@H](C)CN([C@H](C)CO)C(=O)c2cc(NS(=O)(=O)c3ccc(Cl)cc3)ccc2O1,-62,?,9,105*,74,-7,52*
COc1cccc(S(=O)(=O)Nc2ccc3c(c2)[C@H]2C[C@H](CC(=O)NCc4cccc(F)c4)O[C@@H](CO)[C@H]2O3)c1,-38,?,3,82,12,-10,-12
C[C@H]1CN([C@@H](C)CO)C(=O)c2cccc(NC(=O)Nc3ccc(C(F)(F)F)cc3)c2O[C@H]1CN(C)C(=O)Nc1cccc2ccccc12,-39,101*,2,93,112*,63*,105*
CCCC#Cc1ccc2c(c1)O[C@H](CN(C)Cc1ccccn1)[C@@H](C)CN([C@@H](C)CO)S2(=O)=O,/,?,-8,99*,?,22,103*
C[C@H]1CN([C@@H](C)CO)C(=O)Cc2cc(NC(=O)Cc3ccccc3)ccc2O[C@H]1CN(C)Cc1ccc(-c2ccccc2)cc1,-9,57,9,/,/,/,/
O=C(Cc1ccccc1)N1CC[C@@H]2[C@H](CO)Nc3ccc(C#Cc4ccccc4)cc3[C@@H]21,-75,81,-5,/,/,/,/

# Bioassay records from PubChem.
